The record followed here is PubChem BioAssay.

Values joined by “and” are separate entries in the source; they are usually repeats but may differ in a detail not shown here. Equal entries are not always repeated. Results filed as inconclusive are left out. Active and inactive are the calls of the source.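 Rule for the calls, unless noted: active = compounds killing one labelled cell type while sparing the other, by normalised counts and ratio limits, not self-fluorescent; inactive = the rest.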

The nature of experiment [1]: EMT-state selective cytotoxicity in co-culture – imaging, PC-3E GFP, TEM4-18 mCherry, primary screen (AID 1345086).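 For all read-outs here: cells exposed to compound for 72 h before imaging.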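 For red/green cell ratio (normalised): normalised mesenchymal count divided by normalised epithelial count so high means epithelial killing.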 The settings on record: PC-3E GFP / TEM4-18 mCherry co-culture, imaging cell counts, at 1 µM; for red/green cell ratio (normalised): actives lie on both sides, counts scaled to control wells, 1 = unselective.
The test system of experiment [2] is Aerobactin synthetase IucA (Klebsiella pneumoniae). Put plainly: inhibition of K. pneumoniae IucA enzyme – biochemical, Tocris library, absorbance (AID 1345561; call rule not given here;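 note: 100% = enzyme without compound and 0% = no enzyme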). The settings on record: purified IucA enzyme assay, absorbance (OD) read-out; stronger effect = lower value;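 tested at 8 µM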.
Experiment [3] can be described thus: viability loss with induced miR-34 in A549 – imaging, A549 dox-inducible miR-34, nuclei and caspase counts, primary screen (AID 1347080;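 active = compounds whose cell count with miR-34 switched on is under 0.7 times the count with it off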). The following applies: A549 miR-34 inducible, Hoechst nuclei count, 48 h.
Experiment [4] deals with Mitogen-activated protein kinase 7 (Homo sapiens) (UniProt Q13164). Put plainly: Gal4-ERK5 driven luciferase induction – cell-based, HTS, primary screen (AID 1508626;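 active = luciferase signal above three times the same-plate solvent-only control wells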;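 note: luciferase driven by Gal4-ERK5 fusion binding five Gal4 sites before minimal TATA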). The following applies: HeLa Gal4-ERK5 transactivation, 18 h, at 5 µM, stronger effect = higher value.
A short description of experiment [5]: galactose survival enhancers in mitochondrial complex I cybrids – cell-based, galactose medium, ATP luminescence, primary screen (AID 1645843;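 active = z-score of at least 1.8 in each of two replicates, scored against plate mean and spread of sample wells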;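 note: positive z means more ATP and so rescue of galactose-driven cybrid death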). The settings on record: complex I mutant cybrid cells, 72 h, stronger effect = higher value.
The nature of experiment [6]: compounds altering viability of human ES cells (AID 493140; call rule not given here;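 note: cells exposed to compounds for four days before counting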). The following applies: human embryonic stem cell survival screen; stronger effect = higher value.
Experiment [7] in a line: P. berghei load reduction in hepatocytes – cell-based, HepG2, luciferase luminescence, HepG2 viability, primary screen (AID 624349; in the data active = parasite load remaining mostly below about 12%, no sharp cut-off; inactive = mostly above about 10%;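 note: 100% = mean of DMSO negative control wells on the same plate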). The settings on record: P. berghei liver stage in HepG2, luciferase luminescence, concentration not given here; parasite load remaining: stronger effect = lower value; viability: measured here: HepG2 viability without parasites.
Experiment [8] is described as follows: viability loss in pontine glioma line – cell-based, SU-DIPG-XVII, MIPE5.0, CellTiter-Glo, qHTS, dose response (AID 1347060; cut-off not given, nearly all actives have AC50 up to about 26 µM). The settings on record: CellTiter-Glo ATP luminescence.
Experiment [9] in a line: viability loss in pontine glioma line – cell-based, SU-DIPG-XIII, MIPE4.0, CellTiter-Glo, qHTS, dose response (AID 1347061; cut-off not given, nearly all actives have AC50 up to about 37 µM;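 note: cells exposed to compound for 48 hours before readout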). The following applies: CellTiter-Glo ATP luminescence. A general note: In ATP-based viability assays light output follows the ATP content of the culture.
The nature of experiment [10]: viability loss in pontine glioma line – cell-based, SU-DIPG-XXV, MIPE5.0, CellTiter-Glo, qHTS, dose response (AID 1347065; cut-off not given, nearly all actives have AC50 up to about 26 µM;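 note: cells exposed to compound for 48 hours before ATP readout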). The settings on record: CellTiter-Glo ATP luminescence.
Experiment [11] in a line: growth inhibition of DIPG cells – cell-based, MIPE4.0 library, CellTiter-Glo luminescence, qHTS (AID 1347066; cut-off not given, nearly all actives have AC50 up to about 30 µM;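 note: cells exposed to compound for 48 hours before readout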). The following applies: SU-DIPG-VI viability, CellTiter-Glo ATP luminescence.
A short description of experiment [12]: JHH-DIPG-1 glioma cell viability, MIPE5.0 library, CellTiter-Glo luminescence, qHTS (AID 1347067; cut-off not given, nearly all actives have AC50 up to about 26 µM;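 note: cells exposed to compound for 48 hours before readout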). The settings on record: JHH-DIPG-1 glioma viability, CellTiter-Glo ATP luminescence.
The nature of experiment [13]: growth inhibition of DIPG cells – cell-based, MIPE5.0 library, qHTS (AID 1347068; cut-off not given, nearly all actives have IC50 up to about 30 µM). The following applies: SU-DIPG-XXV viability. A general note: Quantitative high-throughput screening tests each substance at several concentrations.
Experiment [14] can be described thus: MELAS cybrid and Rieske KO viability enhancers – cell-based, MELAS cybrids, Rieske KO mouse fibroblasts, CellTiter-Glo, primary screen (AID 1508586;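 active = mean z-score across replicates of 1.96 or higher in either the MELAS or the Rieske mutant cell line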;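 note: z relative to plate mean and SD of compound and empty wells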). The settings on record: low glucose.
[15] abbreviates: measured here: epithelial PC-3E GFP cell survival.
[16] abbreviates: measured here: mesenchymal TEM4-18 mCherry cell survival.
[17] abbreviates: stronger effect = lower value, cell number ratio, induced over uninduced.
Setting [18] is: measured here: relative caspase fold change +Dox/-Dox.
Setting [19] is: measured here: total cells with miR-34 induction, stronger effect = lower value.
Where [20] appears, read: measured here: total cells without miR-34 induction.

Sequence of Mitogen-activated protein kinase 7 (Homo sapiens) (Q13164 whole entry, looked up, the tested form may be a part): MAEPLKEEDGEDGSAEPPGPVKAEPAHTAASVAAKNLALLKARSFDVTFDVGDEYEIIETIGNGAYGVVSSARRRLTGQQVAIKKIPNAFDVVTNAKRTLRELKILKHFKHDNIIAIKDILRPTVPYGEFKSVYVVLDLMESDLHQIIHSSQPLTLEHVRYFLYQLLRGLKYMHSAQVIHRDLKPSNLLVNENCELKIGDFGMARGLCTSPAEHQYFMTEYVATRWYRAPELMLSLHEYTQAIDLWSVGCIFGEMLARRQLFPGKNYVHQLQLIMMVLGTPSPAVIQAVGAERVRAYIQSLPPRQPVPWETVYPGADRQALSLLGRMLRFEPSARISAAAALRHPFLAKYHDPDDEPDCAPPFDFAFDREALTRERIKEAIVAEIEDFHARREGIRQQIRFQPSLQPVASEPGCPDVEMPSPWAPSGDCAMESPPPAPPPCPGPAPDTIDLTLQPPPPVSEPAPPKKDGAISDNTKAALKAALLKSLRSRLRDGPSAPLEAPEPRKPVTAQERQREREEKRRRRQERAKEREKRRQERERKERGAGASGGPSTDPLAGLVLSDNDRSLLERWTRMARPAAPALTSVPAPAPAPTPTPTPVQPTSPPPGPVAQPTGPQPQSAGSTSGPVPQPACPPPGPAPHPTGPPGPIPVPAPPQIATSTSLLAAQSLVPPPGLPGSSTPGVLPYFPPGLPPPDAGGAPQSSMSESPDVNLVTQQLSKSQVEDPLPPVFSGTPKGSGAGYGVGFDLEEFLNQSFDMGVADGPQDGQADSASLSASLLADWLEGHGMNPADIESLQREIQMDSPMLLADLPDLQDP

As for `NCCOB(c1ccccc1)c1ccccc1`, the red/green cell ratio (normalised) in [1] was 1.1 (inactive). The normalised cell number in experiment [1] (setting [15]) was determined as 0.8; in experiment [1] (setting [16]) it was 0.89. Moreover, the remaining activity – broadly, the signal under treatment as a percentage of the control signal – in experiment [2] is 110% (inactive). Further, the figures for the fold change in [3] (setting [17]) and in [3] (setting [18]) were 0.925 (inactive) and 0.886, respectively. In addition, the cell count was determined as 8820 in experiment [3] (setting [19]) and 9540 in [3] (setting [20]). The luciferase signal in experiment [4] is 120 AU (inactive). Besides, in [5], the z-score was 1.9 (inactive).

As for `COc1cc(OC)c2c(c1)OC(c1ccccc1)CC2=O` (stereo unspecified), the red/green cell ratio (normalised) in experiment [1] is 1.1 (inactive). Moreover, the results for the normalised cell number in [1] (setting [15]) and in experiment [1] (setting [16]) were 0.99 and 1.08, respectively.

As for `O=C1Cc2cc(O)ccc2O1`, in experiment [1], the red/green cell ratio (normalised) is 1.26 (inactive). The normalised cell number in experiment [1] (setting [15]) was found to be 0.91; in experiment [1] (setting [16]) it was 1.14.

Take `O=c1cc(-c2ccccc2)oc2ccc(O)cc12`: in [1], the red/green cell ratio (normalised) is 1.07 (inactive). Besides, the values for the normalised cell number in experiment [1] (setting [15]) and in [1] (setting [16]) were 0.91 and 0.97, respectively.

In the case of `C=C(C)C#CC1=C[C@@H](O)[C@@H]2O[C@]2([C@H](O)C=C(C)C)[C@@H]1O`, the red/green cell ratio (normalised) in [1] is 0.95 (inactive). Also, the normalised cell number came out at 0.96 in experiment [1] (setting [15]) and 0.91 in [1] (setting [16]).

In the case of `CC1=C2[C@H](C=C3CCC[C@@H](C)[C@]3(C)[C@@H]2O)OC1=O`, the red/green cell ratio (normalised) in experiment [1] was 0.84 (inactive). Also, the values for the normalised cell number in experiment [1] (setting [15]) and in [1] (setting [16]) were 1.01 and 0.85, respectively.

`O=c1c(O)c(-c2ccc(O)cc2)oc2cc(O)cc(O)c12`: the survival in experiment [6] is 7.5 (inactive). For the same compound, in experiment [7], the parasite load remaining is 80.6% (inactive). In addition, the viability (as a rule, a per cent measure of how many cells are alive, often set against a control) in experiment [7] worked out at 69.5%. Further, the red/green cell ratio (normalised) in experiment [1] is 1 (inactive). The normalised cell number in [1] (setting [15]) and in experiment [1] (setting [16]) was 1.03 throughout. In addition, in [2], the remaining activity was 107% (inactive). Further, the outcome in experiment [8], in experiment [9], in experiment [10], in experiment [11], in [12] and in experiment [13] was inactive. Moreover, the fold change was 0.974 (inactive) and 0.869 (inactive) and 0.836 (inactive) in [3] (setting [17]); 0.804 and 0.921 and 1.47 in experiment [3] (setting [18]). Besides, the cell count in experiment [3] (setting [19]) is 9050 and 8750 and 6630; in experiment [3] (setting [20]), 9290 and 10100 and 7930. Besides, the z-score is -0.357 (inactive) in experiment [14] (MELAS cybrid survival, CellTiter-Glo 48 h, stronger effect = higher value); 0.291 in [14] (Rieske KO mouse fibroblast survival, CellTiter-Glo 72 h); -0.765 (inactive) in experiment [5].

For the compound `O=C1C[C@@H](O)[C@]23Oc4ccc(O)c5c4[C@](Oc4cccc1c42)(O3)C1O[C@@H]1[C@H]5O` (stereo partly specified), the red/green cell ratio (normalised) in [1] was 0.97 (inactive). The normalised cell number came to 1.1 in [1] (setting [15]) and 1.07 in experiment [1] (setting [16]).

In the case of `O=c1c(O)c(-c2ccc(O)c(O)c2)oc2c(O[C@@H]3O[C@H](CO)[C@H](O)[C@@H](O)[C@H]3O)c(O)cc(O)c12`, in [1], the red/green cell ratio (normalised) is 0.95 (inactive). Besides, the normalised cell number turned out to be 1.06 in experiment [1] (setting [15]) and 1.01 in experiment [1] (setting [16]).
